Laboratory results from the supplement of paper PMC6555819.

Tests used:
Test in all cases: PBM binding z-score (relative to random genomic background probes); higher = stronger binding; sequences stand for … in GC…GCGATTGACAGCGTAGAATGAAGG
[1] = test system: FXR:RXRa (NR concentration 270 nM, RXRa partner concentration 90 nM)
How it was run: (§1)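 Ligand-free nuclear receptor dimers were bound for 1 h to custom Agilent 4×180K protein-binding microarrays. Detection used antibodies against each partner (one per run). Binding z-scores rest on regression-normalized fluorescence, with random background probes as the reference.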

[2] = test system: LXRa:RXRa (NR concentration 270 nM, RXRa partner concentration 90 nM)
How it was run: as §1

[3] = test system: LXRa homodimer (NR concentration 270 nM)
How it was run: as §1

[4] = test system: LXRb:RXRa (NR concentration 270 nM, RXRa partner concentration 90 nM)
How it was run: as §1

[5] = test system: LXRb homodimer (NR concentration 270 nM)
How it was run: as §1

[6] = test system: PPARa:RXRa (NR concentration 270 nM, RXRa partner concentration 90 nM)
How it was run: as §1

[7] = test system: PPARg:RXRa (NR concentration 180 nM, RXRa partner concentration 90 nM)
How it was run: as §1

[8] = test system: PPARg:RXRa 270nM:90nM, anti-RXR (NR concentration 270 nM, RXRa partner concentration 90 nM)
How it was run: as §1

[9] = test system: PPARg:RXRa 30nM:10nM, anti-RXR (NR concentration 30 nM, RXRa partner concentration 10 nM)
How it was run: as §1

[10] = test system: PPARg:RXRa 90nM:30nM, anti-RXR (NR concentration 90 nM, RXRa partner concentration 30 nM)
How it was run: as §1

Sequence | PBM binding z-score [1] | PBM binding z-score [2] | PBM binding z-score [3] | PBM binding z-score [4] | PBM binding z-score [5] | PBM binding z-score [6] | PBM binding z-score [7] | PBM binding z-score [8] | PBM binding z-score [9] | PBM binding z-score [10]
CAAACTAGGTCAAGAGGTCAAAGACCGCTTCCCG | 7 | 6.25 | 5.13 | 5.46 | 1.47 | 6.65 | 10.1 | 8.53 | 7.38 | 8.62
AATCGGAGGACAAAGGTCAGAGCTACGCCAGTGA | 4.21 | 4.44 | 1.79 | 3.53 | 0.469 | 5.18 | 8.17 | 7.23 | 6.45 | 7.59
CAGCCTAGGTTAGGGCCAGTATAGGAGGAACGTT | -0.436 | -0.473 | -0.564 | -0.633 | -1.42 | -0.175 | 0.211 | -0.361 | -0.521 | -0.278
CGTACTGGGCCATCAGGTCATTGATATCAACGTT | 1.44 | 1.12 | 0.948 | 1.53 | -0.168 | 2.78 | 2.86 | 3.82 | 1.21 | 3.32
GCTGCTAGGTCAACTAATGGTCAGCTAAAGCTCG | 3.23 | 2.87 | 0.268 | 2.02 | 0.0624 | 3.29 | 2.45 | 3.11 | 0.435 | 2.19
CGAACGAGTGCATGAGTTGATAGCAAATGCCGAT | -0.259 | -0.143 | -0.369 | -0.0215 | -0.861 | 0.127 | 0.68 | 0.262 | -0.00177 | -0.142
AGTCAAAGTTCAGGACTAGGTAACGTAAAGCACG | 3.95 | 3.56 | 1.18 | 1.7 | 0.0894 | 3.41 | 4.81 | 5.05 | 2.27 | 4.21
GATCGGAGGACAAGGTCAGAGCTTTGTCCGTAGA | 1.55 | 1.42 | -0.502 | 0.993 | -1.3 | 2.42 | 1.07 | 2 | -0.141 | 1.17
CGAACGAGGGCATGAGTTGATAGCAAATGCCGAT | 0.545 | 0.339 | -0.654 | 0.279 | -0.902 | 1.71 | 1.35 | 1.57 | 0.0506 | 0.976
GCGACTAGGGCAAAGCAGGTTACCATAAGGTTGG | 0.0913 | 0.121 | -0.0293 | -0.376 | -1.03 | 1.17 | 1.63 | 1.77 | -0.187 | 0.722
TGTACAGGGTCAAAGGCCAGAGTACGAATGTCGA | 7.25 | 4.91 | -0.0298 | 4.39 | 0.326 | 6.34 | 8.21 | 7.42 | 5.22 | 7.52
ACTAGTTGGTCAGCTAAGGTCACACACAATTCGG | 3.65 | 3.51 | 2.56 | 3.35 | 0.836 | 3.93 | 1.94 | 2.76 | 0.836 | 1.64
ACTTACGGGTCAACTAGGTTATAGCACGCGTATA | 6.74 | 4.89 | 0.702 | 4.49 | 0.758 | 5.8 | 6.09 | 5.5 | 2.25 | 4.51
ACTATTAGTTGACTTAGGGCACCCGATACGACGC | -0.0668 | -0.208 | 0.0685 | -0.198 | 0.757 | -0.213 | 0.894 | 0.204 | 0.268 | 0.525
TCTCGGAGGACGCGAAGGTCAGAGCTTTCCAGAG | 0.524 | 0.815 | -0.319 | 0.715 | -1.33 | 1.69 | -0.182 | 1.06 | 1.62 | 1.21
ACTAGTCGGTCAGCTGAGGTCACACACAATTCGG | 5.04 | 4.68 | 4.97 | 3.86 | 1.32 | 4.15 | 2.51 | 2.99 | 0.573 | 2
CGAACTAGGTCAAAGACAGTGAATCTCCGCACGC | 3.64 | 2.39 | 0.268 | 1.66 | 0.166 | 4.8 | 7.47 | 6.52 | 4.4 | 6.21
AGTATGAGGTTATTAAGATCAGGGAATTGCGGTC | 1.55 | 1.75 | 0.568 | 1.52 | 0.578 | 2.12 | 0.776 | 1.12 | 0.453 | 0.816
CTTTACGGGTCACGAGGTTATAGCACGACGAGCG | 7.21 | 5.4 | 1.34 | 4.38 | 0.444 | 6.35 | 8.06 | 7.02 | 4.31 | 6.25
CCGAGTAGGTTATGGGGCAATCAGGCAACGGTGA | 0.219 | 0.461 | 0.13 | 0.86 | -0.142 | 2.37 | 3.61 | 4.62 | 2.23 | 4.39
CGTCCAAGGTCATAGGAGGTTAGTGAAGACAGAT | 7.23 | 6.11 | 2.12 | 4.77 | 0.715 | 5.61 | 4.92 | 5 | 2.04 | 3.54
CAAACTTGGTCACAGAGGTCAAAGTCCGTGCGTA | 5.4 | 5.01 | 5.81 | 5.15 | 1.63 | 5.31 | 4.74 | 5.07 | 2.04 | 4.21
CCGACTGGGGCATAAGGTTATCATAAGCCAGCCC | 0.297 | 0.921 | -0.134 | 0.498 | -1.15 | 1.94 | 2.31 | 3.06 | 1.39 | 3.18
CGTCCAAGGTCAAGGTCTGTGAAAGAGACTCGAA | 7.12 | 4.99 | 0.422 | 3.92 | 0.346 | 5.39 | 4.93 | 5.76 | 1.41 | 3.96

Sequence | PBM binding z-score [1] | PBM binding z-score [2] | PBM binding z-score [3] | PBM binding z-score [4] | PBM binding z-score [5] | PBM binding z-score [6] | PBM binding z-score [7] | PBM binding z-score [8] | PBM binding z-score [9] | PBM binding z-score [10]
CCTACTGGGCCATTCAGAGGTCAGTGATCATATG | 0.991 | 1.94 | 2.35 | 1.78 | -0.442 | 2.54 | 1.47 | 1.99 | 0.391 | 1.29
CGTTACGGGTCACTCCAGGTTATAGCATCGGAGT | 4.94 | 7.62 | 1.6 | 5.34 | -0.0358 | 4.67 | 3.44 | 4.08 | 1.42 | 2.69
GGAACGAGGGCATTCGAGTTGAGAGCATGGCGAT | 1.64 | 1.88 | -0.277 | 0.172 | -0.777 | 1.5 | 0.715 | 1.11 | -0.289 | 0.498
CCTACTGTGCCAAAAAGGTCATTGATGCCGATAA | 4.4 | 4.59 | 4.4 | 4.55 | 1.59 | 4.73 | 3.18 | 3.69 | 1.41 | 3
CTCGAAAGGTCGTGCGCAGGTGAGTATACCAAAC | 5.71 | 4.35 | 0.33 | 3.84 | 0.153 | 5.58 | 3.34 | 4.47 | 1.36 | 2.98
CCTTACGGGTCACACCAGGTTATAGCATCGGAGT | 5.86 | 6.35 | 1.01 | 4.08 | 0.198 | 5.2 | 5.14 | 4.95 | 2.28 | 3.6
GCTTCTAGGTCAGGTTGGTCAGCTAACGGGTACG | 1.94 | 1.19 | -0.092 | 1.17 | 1.34 | 2.57 | 3.16 | 3.17 | 0.647 | 2.22
CATACAGGGTCAGCTAGGCCAGATTAGGGACGGC | 4.11 | 2.99 | -0.059 | 2.4 | 0.391 | 4.38 | 3.11 | 2.96 | 0.713 | 1.62
CCTTACGGGCCAAGGTTATAGCACGGGTGGTACG | -0.197 | 0.16 | -0.442 | -0.247 | -0.834 | 0.498 | 0.573 | 0.597 | -0.309 | -0.163
CAAACTAGGTCAGGAGGTCAAAGTCCGCTTCCCG | 5.51 | 5.22 | 4.23 | 4.39 | 1.11 | 5.91 | 8.99 | 7.3 | 5.95 | 7.43
TCTTGTAGATCACAGGTTAAGAAAGCCGAAGCCT | 0.701 | 0.575 | -0.161 | 0.714 | -0.0792 | 2.09 | 2.74 | 4.44 | 3.81 | 4.64
ATCGATAGGTCGAGGTGAGTATAGAGAAAGGGAA | 0.48 | 0.636 | -0.293 | 0.566 | -0.118 | 2.02 | 0.873 | 0.711 | 0.245 | 0.369
CCTCGGAGGACAGCAGGAGGTCAGAGCTGCCAGA | 0.706 | 1.02 | 0.292 | 0.728 | -0.764 | 1.48 | -0.245 | -0.0312 | -1.08 | -0.248
CGAACTAGGTCATTGACAGGGCAGTGAATAGTAA | 4.4 | 3.17 | 0.428 | 1.99 | -0.104 | 4.74 | 7.4 | 6.18 | 3.75 | 5.96
ATCTCTAGGTAAGCAAGTTCAGTGAATGCCGAAC | 0.021 | 0.323 | 0.32 | -0.00291 | 0.392 | 0.496 | 0.0727 | 0.538 | 0.367 | 0.23
ATCAAAAGGTCGTGAGGTGAGTATACAGAAAGGC | 5.1 | 4.46 | 0.539 | 3.63 | 1.22 | 5.2 | 4.38 | 4.66 | 1.92 | 3.33
ATATGTATGTTACATCCGGGTCATTCAGGCTATG | 1.15 | 1.58 | 0.696 | 2.06 | 0.763 | 2.94 | 1.75 | 1.55 | 0.754 | 1.22
GCTAGCAGGCCATTGGGGTCACTCAATGACGGGC | 2.93 | 2.47 | -0.298 | 3.06 | -0.749 | 4.28 | 1.95 | 3.1 | 0.521 | 2.17
TAGCCTAGGTCATGCGGACCAGTATAGTGTCGGC | 3.93 | 3 | 0.318 | 1.59 | -0.198 | 3.33 | 1.99 | 2.5 | 0.202 | 1.38
ATCGAAAGGTCGAGAGGTGAGTATACAGAAAGGC | 4.46 | 3.02 | -0.0292 | 2.63 | 0.274 | 4.33 | 3.42 | 3.44 | 1.69 | 2.47
CCTTACCGGTCACGAGGTTATAGCACGACGAGCG | 2.69 | 3.04 | 2 | 2 | 0.699 | 2.85 | 2.12 | 2.07 | 0.437 | 1.06
CGTCCAAGGTCAAGGTCAGTGAGAGAGACTCGAA | 7.65 | 5.63 | 1.24 | 4.59 | 0.615 | 6.05 | 6.16 | 6.13 | 2.58 | 4.79
ATATGTAGGTTAAGGGTCATTCATGTTGGTTCGC | 5.05 | 4.86 | 3.12 | 4.48 | 1.33 | 6.66 | 11.6 | 9.59 | 9.79 | 10.5
TCGAGTACGTTAGTCGGGGCATTCAGCCAACATA | -0.454 | -0.474 | -0.665 | 0.0371 | -1.12 | 0.167 | -0.163 | 0.223 | 0.88 | 0.775
